# Results taken from PubChem BioAssay (NCI).
# Compounds without any hit were thinned out: in the full panel of roughly 83,000, 20% have a hit.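 Each cell line was grown in a 96-well plate and treated with one concentration of compound for 48 hours. Values below 10 were considered active.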 Values without a mark were called inactive. Activity calls are given as the source filed them.
# Tested on: NCI/ADR-RES ovarian
# Experiment: NCI-60 one-dose screen, 48 h (100 = growth as untreated, 0 = no growth, -100 = all killed)
# Settings: 10 µM unless noted
row,Compound,growth [%]
1,C[C@@H]1C[C@H](N)C[C@H](c2ccncc2NC(=O)c2ccc(F)c(-c3c(F)cccc3F)n2)C1,65.8
2,CCCCCCCCCCCCCCC(C(=O)OCC)C(=O)OCC,104
3,CN(C)c1ccc(/C=C(\C#N)c2nc3ccccc3n2C)cc1,27.6
4,O=C(CS)OCC(COC(=O)CS)(COC(=O)CS)COC(=O)CS,74.3
5,CCN(CC)CCC(CNc1ccnc2cc(Cl)ccc12)c1ccc(O)cc1 (centres undefined),99.8
6,CNC(=O)c1ccccc1Sc1ccc2c(/C=C/c3ccccn3)n[nH]c2c1,36.9

# Tested on: T-47D breast
# Experiment: as above
# Settings: 10 µM unless noted
row,Compound,growth
1,COc1ccc(C2C3CCc4ccccc4C3=NN2C(=O)c2cc(OC)c(OC)c(OC)c2)cc1O (centres undefined),87%
2,CCOC(=O)c1ccc(NC(=O)NC2=NCCS2)cc1,35.8%
3,CC(C)COC(=O)NC(C)(C)C,99.6%
4,Cn1c(=O)c2[nH]c(Cc3ccc4c(c3)OCO4)nc2n(C)c1=O,99.8%
5,Nc1nc(N)c2c(n1)NC(c1sc(Cl)nc1Cl)CC(c1ccc3c(c1)OCO3)=N2 (centres undefined),39.1%
6,Cc1ccccc1N1C(c2ccccc2)=NNC12C=CC(=O)c1c(O)cccc12 (centres undefined),87.7%
7,Nc1nc(N)c2c(n1)NC(c1sc(Cl)nc1Cl)CC(c1ccccc1)=N2 (centres undefined),43.6%
8,C=C1NC(=O)C(C(C)CC)NC(=O)C2CSCC(NC(=O)CCC(=O)O)C(=O)NC(Cc3ccccc3)C(=O)NC(C)C(=O)NC(CC(C)CC)C(=O)NC(C(=O)NC(Cc3ccccc3)C(=O)N3CCCC3C(=O)N2)C(C)OC(=O)C(CO)NC(=O)C(C(O)COC)N(C)C(=O)C(C(C)C)NC(=O)C(CC(C)CC)NC1=O (centres undefined),60.2% [6 µM]
9,Cc1nc2c(-c3cnc(N)nc3)nc(N3CCOCC3)nc2n1C(C)C,-18% (active)
10,C=CC[C@]1(O)CC[C@H]2[C@@H]3CCc4cc(O)ccc4[C@H]3CC[C@@]21C,82.5%
11,COS(=O)(=O)CCN(CCOS(C)(=O)=O)S(C)(=O)=O,98%
12,Cc1nc2ccc(Nc3nc(NCCN4CCOCC4)nc(Nc4ccc(F)cc4)n3)cc2n1Cc1ccccc1,53%
13,COC1CC(N)C2OC(c3ccccc3)OCC2O1 (centres undefined),107%
14,COc1ccc2[nH]cc(C(c3ccc(Cl)cc3)N3CCCC3)c2c1 (centres undefined),74%
15,CCOP(=O)(O)OP(=O)(O)OCC,92.5%
16,COc1cccc(/C=N/N=C(N)N)c1,97.5%
17,COc1ccc(C2CC(c3ccc(Nc4ccnc5cc(Cl)ccc45)cc3)=NN2c2ccccc2)cc1 (centres undefined),92.9%

row,Compound,growth
1,CC1=C(O)C(=O)C(c2c(C)cc(C)c(Br)c2C)=C(O)C1=O,83.3%
2,FC(F)(F)C1=NNC(c2ccc3ccccc3c2)=NN1,96.7%
3,NC(N)=N/N=C\c1ccc(OCc2ccccc2)cc1,35.7%
4,COc1ccc(NC(=O)C2c3ccccc3C(=O)N(CC(C)C)C2c2cccs2)cc1 (centres undefined),102%
5,NC(N)=N/N=C\c1cccc(OCc2ccccc2)c1,26.6%
6,CS(=O)(=O)Nc1cc(-c2cc3ncc(C#N)c(Nc4ccc(Oc5ccccc5)c(Cl)c4)c3s2)cnc1Cl,15.8%
7,Cc1ccc(NC(=O)c2nc(S(C)(=O)=O)oc2-c2ccc(F)cc2)cc1Nc1ccc2ncn(C)c(=O)c2c1,-9.98% (active)
8,CC(=O)[C@H]1CC[C@H]2[C@@H]3CC[C@H]4CC=CC[C@]4(C)[C@H]3CC[C@]12C,95.2%
9,COc1cccc(NC(=O)[C@H](C(C)C)n2c(=O)[nH]c3ccccc3c2=O)c1,91.1%
10,CC(C)N1CCN(c2ccncc2S(=O)(=O)N2CCN(C)CC2)CC1,96.2%
11,[O-]/[N+](=C\c1ccccc1)CC1(O)CCCCC1,106%
12,CCc1ccc(-c2ccc(NC3CCCCCC3)nn2)cc1S(N)(=O)=O,103%
13,C[C@@H]1C[C@H](N)C[C@H](c2ccncc2NC(=O)c2ccc(F)c(-c3c(F)cccc3F)n2)C1,4.14% (active)
14,CCCCCCCCCCCCCCC(C(=O)OCC)C(=O)OCC,101%
15,O=C(Nc1ccc2[nH]c3ccccc3c2c1)c1ccccc1Cl,43.7%
16,CN(C)c1ccc(/C=C(\C#N)c2nc3ccccc3n2C)cc1,40.2%
